# Test results taken from ChEMBL document CHEMBL3988442, “University of Dundee, Small-Polar-MMV Screening Library” (2021).
# Columns and labels:
# [1] = molecular target: T1, Aspartate--tRNA(Asp/Asn) ligase (Mycobacterium tuberculosis (strain ATCC 25618 / H37Rv)) (UniProt P9WFW3); experiment: Assay for Asp RNA synthetase-1 from Mycobacterium tuberculosis; assay type: functional; parameters: scale not given: direction of the effect not stated beside the values; details: 30 µM; also: in the data most compounds retested in dose-response had high values
# T1 sequence (whole entry): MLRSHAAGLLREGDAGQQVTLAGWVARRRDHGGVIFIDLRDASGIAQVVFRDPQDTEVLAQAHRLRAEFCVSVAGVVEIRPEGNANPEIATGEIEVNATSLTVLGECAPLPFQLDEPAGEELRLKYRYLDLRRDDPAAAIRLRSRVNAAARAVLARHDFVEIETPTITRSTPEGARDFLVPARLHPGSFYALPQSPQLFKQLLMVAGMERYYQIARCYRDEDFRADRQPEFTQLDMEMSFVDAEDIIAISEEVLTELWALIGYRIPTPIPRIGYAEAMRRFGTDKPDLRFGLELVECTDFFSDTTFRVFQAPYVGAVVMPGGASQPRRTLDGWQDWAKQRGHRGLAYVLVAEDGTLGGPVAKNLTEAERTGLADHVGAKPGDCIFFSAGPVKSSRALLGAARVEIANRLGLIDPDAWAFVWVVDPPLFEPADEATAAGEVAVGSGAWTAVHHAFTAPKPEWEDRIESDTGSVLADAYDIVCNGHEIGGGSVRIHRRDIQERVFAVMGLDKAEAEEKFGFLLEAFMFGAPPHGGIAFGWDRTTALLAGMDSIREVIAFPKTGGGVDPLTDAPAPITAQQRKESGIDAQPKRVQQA
# [2] = molecular target: Shiga toxin 2 (Escherichia coli O157:H7) (UniProt P09385+P09386); experiment: E. coli 0.157:H7 Shiga Toxin SOP - stx2 screening assay; assay type: functional; parameters: scale not given: direction of the effect not stated beside the values; details: 30 µM
SMILES,Percent Effect [1],Percent Effect [2]
CCc1nc(C2CCCN2C(=O)c2cc(C3CC3)[nH]n2)no1 (centres undefined),-7.78%,8.24%
O=C1C(NCc2nnc3n2CCCC3)CCN1CC(F)(F)F (centres undefined),-0.389%,1.91%
Cc1nc(CCNC(=O)C2CC(=O)N(C(C)(C)C)C2)sc1C (centres undefined),1.05%,-3.12%
c1cnn(CC2CN(CC3CCCC3)CCO2)c1 (centres undefined),-6.1%,-0.337%
O=C(c1ccccn1)N1CCn2cnc(COCC3CC3)c2C1,1.82%,-5.26%
Cn1ncc2c1CN(Cc1cccnc1)CC2COCC1CC1 (centres undefined),2.03%,-44.8%
c1ccc(CN2CCOCC3(CCN(C4CCOCC4)C3)C2)cc1 (centres undefined),6.57%,12.2%
CCN(CC)C(CNS(=O)(=O)c1ccc(C(=O)NC)cc1)c1ccco1 (centres undefined),-2.1%,-17.4%
CN(Cc1cncnc1)Cc1cn2c(n1)CN(C1CCOC1)CC2 (centres undefined),7.69%,-15.6%
CC(O)CNC(=O)NCc1cccnc1OC1CCCC1 (centres undefined),-4.34%,-12.4%
NC(=O)C1CCN(Cn2nc(-c3ccc(F)cc3)oc2=O)CC1,4.96%,-69.6%
Cn1cc(-c2csc(N3CCOCC3)n2)cn1,2.54%,-13%
CCOCCn1nc(C)cc1C(=O)N1CCN(C(C)C)C(CC)C1 (centres undefined),-1.08%,10.1%
CC(C)(C)n1ncc2c1CCCC2NCc1cccc2c1OCO2 (centres undefined),-0.568%,-1.18%
N#Cc1cc(NS(=O)(=O)c2ccc(C(=O)O)cc2F)ccc1F,2.89%,9.05%
CC(=O)N1CCCCC1c1nc(N)ncc1-c1ccccc1 (centres undefined),5.78%,4.38%
CNC(=O)CN(C)c1nc(-c2ccncc2)nc2c1CCN(C(C)=O)C2,-1.03%,-0.42%
CNC(=O)COc1ccc(CNCc2ccc(F)cc2F)cc1,3.4%,-35.4%
Cc1cc(-c2cnn(CCNC(=O)C3CC3)c2C2CC2)on1,0.838%,64.1%
CC(=O)N1CCCC1c1cc(N2CCN(C3CCCC3)CC2)cc(C)n1 (centres undefined),-4.16%,5%
CN1[C@H](Cn2cncn2)C[C@@H]2CN(Cc3cccc(C#N)c3)CC[C@@H]21,0.0985%,-24.3%
CN1N=C(C(=O)N(Cc2ccco2)C2CC2)CCC1=O,-2.73%,1.36%
COc1ccc(CCNC(=O)C2CCC(Cn3cnnn3)CC2)cc1 (centres undefined),-2.03%,-4.05%
Cc1cnn(CCNCc2csc(-c3ccc(F)cc3)n2)c1,-1.03%,13.4%
c1sc(C2CCCC2)nc1CN1CCn2c(nnc2C2CC2)C1,3.23%,27.9%
Cc1cnn(CC2CCCN2Cc2nnsc2Cl)c1 (centres undefined),-2.88%,9.02%

SMILES,Percent Effect [1],Percent Effect [2]
COc1ccccc1OCC(=O)NS(=O)(=O)c1ccc(C)s1,-0.394%,3.1%
Cc1ccccc1CSc1nc(N)cc(N2CCOC(C(N)=O)C2)n1 (centres undefined),3.12%,-13.5%
Cc1nc2ccccc2nc1CN(C)CC1CCCN1c1cccnn1 (centres undefined),1.76%,22.3%
Cc1cc(=O)n(CC(=O)NCC2CCCO2)c(-c2ccc(F)cc2)n1 (centres undefined),5.94%,-51.4%
CN(C)C(=O)N1CCOCC2(CCN(c3ncccn3)C2)C1 (centres undefined),0.466%,10%
CC(C)OCCCNC(=O)c1ccc(-c2ccco2)[nH]c1=O,-5.99%,19%
CCOCC1CN(Cc2cnn(C)c2)Cc2nn(C)cc21 (centres undefined),-3.19%,-11.8%
COC(=O)CCC(=O)N1CCc2[nH]nc(-c3ccc(F)c(F)c3)c2C1,5.15%,-11.9%
CCn1cc(NC(=O)CCc2ccc3c(c2)OCCCO3)cn1,-3.45%,-47.1%
COc1cn(-c2ccccc2)nc1C(=O)NCCCN1CCCC(C)C1 (centres undefined),-1.18%,7%
COc1ccc(C(O)CNC(=O)Nc2cc(C)nn2C)cc1 (centres undefined),-1.41%,26.8%
COc1ccc(N2CCC(C(=O)/N=c3/[nH]ccs3)CC2)nn1,-0.842%,-7.73%
CC(C)OCCCN1CCCC(c2nc3ccccc3n2C(C)C)C1 (centres undefined),6.04%,-18.5%
CC(NC(=O)NCC1(O)CCC1)c1ccc(OCC2CC2)c(F)c1 (centres undefined),-6.14%,-4.99%
CC(NC1(CNC(=O)C(C)(C)C#N)CCOCC1)c1ccccc1 (centres undefined),-6.25%,-10.5%
COc1ccc(C)cc1CN1CCCC1c1noc(C2CC2)n1 (centres undefined),-4.34%,-3.88%
Fc1ccc(CN2CCC(c3n[nH]c4ncccc34)CC2)cc1F,5.4%,15.2%
Cc1noc(C2CCN(C(=O)c3ccc(N(C)C)nc3)CC2)n1,-4.17%,-12.5%
COCCCN1CCc2cncnc2C1,10.5%,-35.2%
O=C(c1cc(Cl)c2c(c1)OCO2)N1CCN(c2ccccn2)CC1,-0.949%,18.3%
Cc1ccccc1CS(=O)(=O)CC(=O)NCc1ccccc1F,7.37%,10.5%
CC[C@@H](CO)NC(=O)c1coc(COc2ccc(OC)cc2)n1,6.33%,-5.46%
Cc1nc(CN2C(=O)COC3(CCN(Cc4ccco4)CC3)C2C)cs1 (centres undefined),-2.99%,-19.9%
COCC(=O)N1CC[C@H]2C[C@H](C)O[C@@H]2C1,-2.9%,3.29%
CC(C)C(C(=O)N1CCCN(Cc2cnn(C)c2)CC1)n1cncn1 (centres undefined),-1.93%,-40.5%
CCn1cc(CN2CCCN(C(=O)c3ccn(C)c(=O)c3)CC2)cn1,1.33%,-0.744%

SMILES,Percent Effect [1],Percent Effect [2]
COCC(=O)N1CC[C@@H]2O[C@H](COCc3ccncc3)CC[C@@H]21,4.14%,-2.38%
Cc1cnn(C2CCCN(C(=O)Cc3ccc(-n4cccn4)cc3)C2)c1 (centres undefined),-4.37%,4.84%
CCS(=O)(=O)c1ccccc1N1CCC(NC(C)=O)CC1,-0.991%,11.9%
O=C(CCc1ccccc1)Nc1ncccc1OC(F)F,-3.26%,-5.61%
Cc1ccc(N2CCCC(NCc3ccncc3)C2)nn1 (centres undefined),0.131%,-14.5%
c1cnc(NCc2noc3c2CN(C2CCOCC2)CC3)nc1,2.79%,-7.78%
Cc1cnc(CN(C)C2CCN(CC(=O)N(C)c3nccs3)C2)o1 (centres undefined),-1.66%,-15.8%
CN(C)CC1CN(Cc2ccc3c(c2)OCO3)Cc2nccn2C1 (centres undefined),9.35%,4.74%
COC(=O)CC(c1ccc(OC)c(OC)c1)c1oc(C)cc(=O)c1O (centres undefined),-0.938%,-7.17%
Cc1nn(CC(=O)N2CCN(c3ccncc3)CC2)c(C)c1Cl,0.15%,-36.1%
Cc1csc2nc3n(c(=O)c12)CCN(C(=O)c1ccncc1)CC3,-3.92%,3.14%
O=C(NC1CC1)[C@H]1C[C@H]2OCC[C@H]2N(CC2CCOCC2)C1,4.28%,-17.4%
Cc1cc(NC(=O)CN2CCn3c(nnc3C(C)C)C2)no1,-3.23%,-39.9%
Cc1cccc(C2(CNC(=O)CCNS(C)(=O)=O)CCCC2)c1,-6.94%,-8.2%
CCC(CNC(=O)c1ccc(=O)[nH]n1)N1CCc2ccccc2C1 (centres undefined),2.11%,-11.6%
Cn1cc(CN2C[C@@H]3COC[C@]3(COc3ccc(C#N)cn3)C2)cn1,3.33%,-7.69%
COc1cccc(COCC(=O)N2CCCC(c3nncn3C)C2)c1 (centres undefined),-1.97%,8.24%
O=C(CN1CCCC(c2ccc(C(=O)O)cc2)C1)NC1CC1 (centres undefined),-1.07%,6.8%
Cc1cc(=O)n2ncnc2n1CC(O)c1ccccc1Cl (centres undefined),-0.03%,-19.6%
Cc1cnccc1CN1C[C@@H](O)[C@H](Oc2cccc(F)c2)C1,-1.59%,-1.74%
Cc1cccc(CNC(=O)CNc2cc(CO)ccc2Cl)c1,5.12%,0.559%
Cc1ccccc1CCNC(=O)C1CC(=O)N(CC(F)(F)F)C1 (centres undefined),4.08%,9.05%
O=C1N(c2cccc(Cl)c2)Cc2nc(=O)n(Cc3cccc(F)c3)n21,6.56%,-11.3%
Cc1cccc(CN2C[C@@H]3COC[C@]3(COc3ccc(C#N)cn3)C2)n1,-4.33%,-13.9%
COc1cc(C(=O)N(C2CC2)C2CC(=O)NC2=O)ccc1C (centres undefined),-3.91%,3.11%
Cc1c[nH]c(CN(C)c2nc(C3CCCC3)nc3c2cnn3C)n1,0.0557%,-4.38%

SMILES,Percent Effect [1],Percent Effect [2]
O=C(c1cnn2c1OCCC2)N1CCN(C/C=C/c2ccccc2)CC1,3.28%,-6.18%
Cc1cnn(CC2CCCN2Cc2nccn2C)c1 (centres undefined),5.22%,7.58%
CC(C)(O)CN1CCN(C(=O)c2cccnc2O)CC1,-6.95%,9.08%
c1cc(CN2CCN(Cc3cscn3)CC2)cs1,1.38%,26.6%
Cc1nn(C)c(C)c1C1COCCN1C(=O)c1cnc(N)c(Cl)c1 (centres undefined),0.88%,-23.7%
Cc1ncccc1OC1(C(=O)NCCCN2CCOCC2)CCNCC1,1.19%,-8.28%
CCOC(=O)CCC(=O)N1CCC(Oc2ccc(C(F)(F)F)cn2)CC1,-1.91%,12.6%
COc1ccccc1CCNC(=O)CN1CCCC1c1noc(C)n1 (centres undefined),-3.12%,34.4%
Cc1cnn(CC2CN(Cc3cccc(OCC(N)=O)c3)CCO2)c1 (centres undefined),-5.07%,8.76%
CC(C)(C)c1nnc(CN2CCOC(Cn3cccn3)C2)o1 (centres undefined),-6.74%,-2.05%
C[C@H](O)CNC(=O)c1cnc(-c2ccccc2)nc1O,2.44%,-10.8%
Cn1ccnc1CN1CCN(c2ccc(C#N)cc2F)CC1,-2.39%,-29.4%
CC(NC(=O)Cc1cccs1)c1nnc2n1CCCCC2 (centres undefined),-4.69%,5.32%
Cc1cnnn1Cc1ncn2c1CN(Cc1cccs1)CCC2,-1.27%,-3.58%
O=C(COc1coc(CN2CCCCC2)cc1=O)Nc1ccccc1Cl,0.319%,-4.27%
Cc1cc(C)n(-c2cncc(NCCNC(=O)CC3CCCC3)n2)n1,0.268%,-15.9%
CC(C)NC(=O)[C@@H]1CCO[C@@H]2CCN(c3ncccn3)C[C@H]21,4.69%,-19.4%
CCOc1ncccc1NC(=O)N1CCN(c2cccc(C)c2C)CC1,1.92%,38.1%
CN(CCC#N)C(=O)CN1CCCC1c1ccsc1 (centres undefined),2.1%,22%
COCCNc1nc(C2CCCC2)nc2c1CCNCC2,2.87%,-36.8%
COc1ccc(OC)c(NC(=O)NCC(O)c2ccc(F)c(F)c2)c1 (centres undefined),4.09%,-0.389%
CN(C)CC1CN(c2ncnc3[nH]ccc23)CCO1 (centres undefined),-0.0146%,-33.5%
Cc1oncc1C(=O)N1CCC2(CCN(Cc3ccccn3)C2=O)C1 (centres undefined),-2.39%,-12.9%
CC(C)c1n[nH]c(C2CN(C(=O)CCn3ccccc3=O)CCO2)n1 (centres undefined),-1.85%,10.2%
